Results: publication PMC4336329 (PLoS ONE, 2015)
The campaign covered roughly 310,000 compounds. About 14,000 (4.5%) showed an effect of 50% or more. The effect is printed as a negative number. Many of the other results were omitted from the sample, so strong results are more common in it than they were.

What follows are compounds tested against human ether-à-go-go-related gene (hERG) potassium channel (human, UniProt Q12809) (assay: primary screen, population patch clamp on CHO cells stably expressing hERG; higher = less effect of the substance).
Chain of human ether-à-go-go-related gene (hERG) potassium channel (Q12809 whole entry, looked up): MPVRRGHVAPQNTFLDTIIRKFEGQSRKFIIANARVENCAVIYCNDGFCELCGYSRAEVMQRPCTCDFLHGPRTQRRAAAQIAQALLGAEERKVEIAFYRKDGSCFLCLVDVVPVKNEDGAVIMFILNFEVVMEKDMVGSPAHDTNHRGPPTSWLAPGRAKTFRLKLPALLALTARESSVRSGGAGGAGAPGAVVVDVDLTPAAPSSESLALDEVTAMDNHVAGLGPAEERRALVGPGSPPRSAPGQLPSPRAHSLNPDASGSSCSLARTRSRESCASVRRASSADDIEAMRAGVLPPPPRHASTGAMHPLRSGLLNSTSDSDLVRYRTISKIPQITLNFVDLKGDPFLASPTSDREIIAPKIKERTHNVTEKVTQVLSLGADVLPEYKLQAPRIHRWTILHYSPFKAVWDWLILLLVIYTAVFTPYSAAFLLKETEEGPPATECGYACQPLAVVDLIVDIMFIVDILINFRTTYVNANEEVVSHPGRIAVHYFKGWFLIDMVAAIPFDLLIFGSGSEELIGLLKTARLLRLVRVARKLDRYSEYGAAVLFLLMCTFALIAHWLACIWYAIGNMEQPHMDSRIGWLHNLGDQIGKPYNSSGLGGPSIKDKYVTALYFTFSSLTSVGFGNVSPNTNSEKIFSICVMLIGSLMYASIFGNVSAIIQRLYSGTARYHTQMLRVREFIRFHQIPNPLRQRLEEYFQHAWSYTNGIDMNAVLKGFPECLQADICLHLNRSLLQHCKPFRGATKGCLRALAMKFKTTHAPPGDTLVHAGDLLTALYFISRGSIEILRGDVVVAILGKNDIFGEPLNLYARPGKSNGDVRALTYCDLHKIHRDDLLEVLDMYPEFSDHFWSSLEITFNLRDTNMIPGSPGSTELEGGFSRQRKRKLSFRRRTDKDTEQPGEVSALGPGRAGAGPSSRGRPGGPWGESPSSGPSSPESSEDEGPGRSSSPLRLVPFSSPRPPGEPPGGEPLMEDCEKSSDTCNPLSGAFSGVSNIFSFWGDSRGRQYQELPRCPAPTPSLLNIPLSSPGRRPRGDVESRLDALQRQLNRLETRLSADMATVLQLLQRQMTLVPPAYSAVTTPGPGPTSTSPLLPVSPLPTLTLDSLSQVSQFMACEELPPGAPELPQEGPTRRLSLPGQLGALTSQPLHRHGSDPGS
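Note: peak tail current of the secondary pulse compared with the same well before compound.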

Row | SMILES | hERG current change (%, negative = inhibition) at 10uM [%]
1 | C[N+]1(CC(=O)OCCCC2CCCCC2)CCCC1.[I-] | -8.31
2 | CCn1cnc2cc(NCc3ccncc3)ccc21 | 6.89
3 | COc1cc(C(=O)NCc2nnc(SCC(=O)N3CCOCC3)o2)cc(OC)c1OC | 17.2
4 | CCN(CC)C(=O)CC(c1ccc(F)cc1)c1ccc(OC)cc1 (stereo not shown) | -25.1
5 | Cc1cccc(CN2C(=O)[C@@H]3Cc4c([nH]c5ccccc45)C(C)(C)N3C2=O)c1 | -0.614
6 | CCn1cc(/C=C(\NC(=O)c2cc(OC)c(OC)c(OC)c2)C(=O)NCCN2CCOCC2)c2ccccc21 | 10.8
7 | O=C(NC1CC(=O)N(c2ccc(Cl)cc2)C1)N1CCN(C(=O)c2ccco2)CC1 (stereo not shown) | -91.6
8 | O=C(/C=C/c1cn(-c2ccccc2)nc1-c1ccc2c(c1)OCCO2)NCCO | -51.1
9 | CC(c1ccccc1)N(CCC(c1ccccc1)C1CCOC(C)(C)C1)C(=O)c1ccco1 (stereo not shown) | -22.2
10 | CC1(C)C2CC=C(CN3CCC(O)CC3)C1C2 (stereo not shown) | -7.45
11 | Br.N=c1n(CCN2CCCCC2)c2ccccc2n1CC(=O)c1cccc([N+](=O)[O-])c1 | -69
12 | Cc1ccc(CNc2ccc3c(c2)nc(C)n3C)cc1 | -21.9
13 | Cl.N#Cc1cccc(C(c2nnnn2Cc2ccccc2)N2CCCC2)c1 (stereo not shown) | -22.7
14 | O=C(CSc1ccccn1)Nc1ccc2c(c1)oc1ccccc12 | 12.8
15 | Cc1c(N=Cc2c(O)n(Cc3ccc(F)cc3)c(=O)[nH]c2=O)c(=O)n(-c2ccccc2)n1C | -26
16 | CCOc1cc(CNC2CCCC2)ccc1OCc1ccccc1Cl.Cl | -50.6
17 | CCCCN(C(=O)c1ccc2c(c1)S(=O)(=O)N=C1CCCCCN12)c1c(N)n(CCCC)c(=O)[nH]c1=O | 8.23
18 | CCN(CC)c1ccc(/C=N/N2CCN(c3ccccc3OC)CC2)cc1 | 14.4
19 | CCCN(C(=O)c1cc(Cl)nc2ccccc12)C1CCS(=O)(=O)C1 (stereo not shown) | 9.75
20 | NS(=O)(=O)c1cc(C(=O)O)c(NCc2ccco2)cc1Cl | 14.7
21 | CCOC(=O)c1snc(C(=O)NC2CCCCC2)c1N | -6.13

Row | SMILES | hERG current change (%, negative = inhibition) at 10uM [%]
22 | CCC1CCCCN1CCCNC(=O)CNC(=O)c1nn(-c2ccc(OC)cc2)c(=O)c2ccccc12 (stereo not shown) | -31.9
23 | CC(NC(=O)c1cc(-c2ccccc2)nc2ccccc12)C1CCCO1 (stereo not shown) | -11
24 | COc1ccc(CCNC(=O)CS(=O)Cc2nc(-c3ccccc3F)oc2C)cc1OC (stereo not shown) | 13
25 | CC(NC(=O)CSc1nnc(-c2cc3cc(Cl)ccc3o2)n1C)c1ccccc1 (stereo not shown) | -12
26 | Cc1ccccc1C(=O)N1CCN(c2ccc(NC(=O)c3ccco3)cc2)CC1 | 5.43
27 | O=C(c1ccccc1F)N1CCC2(CC1)OCCO2 | 30.8
28 | O=[N+]([O-])c1ccc(OCCn2cnc3ccccc32)cc1 | -68.1
29 | C1=C(c2ccccc2)Nc2ncnn2C1c1ccccc1 (stereo not shown) | -5.26
30 | Cc1cccc2c1N(N=O)CCC2 | -2.33
31 | O=C(NCCCN1CCN(c2ccccc2F)CC1)C1CCN(S(=O)(=O)c2cccs2)CC1 | -60.6
32 | Cc1ccc(NC(=S)N(CCCN2CCCC(C)C2)Cc2ccco2)cc1C (stereo not shown) | -76.2
33 | CCN(CC)C(=O)CC(c1ccc(N(C)C)cc1)c1c(O)cc(OC)cc1OC (stereo not shown) | 18.7
34 | Cc1c(Cl)cccc1NC(=S)NCc1ccco1 | 4.12
35 | COc1cccc(CNC(=O)CCC2CCCN(C(=O)c3ccc(F)c(Cl)c3)C2)c1 (stereo not shown) | -16.6
36 | Cc1nc(N2CCN(c3ccccn3)CC2)c2c(C)c(C(=O)Nc3c(F)cc(F)cc3Br)sc2n1 | -14.4
37 | CCOc1ccccc1C1CC(=O)Nc2cc(OC)c(OC)c(OC)c21 (stereo not shown) | 19.6
38 | CCOc1ccc(N(CC(=O)NCCCOC)S(C)(=O)=O)cc1 | 4.53
39 | Cc1nc(SCC(=O)N2CC(=O)Nc3ccccc32)c2c(C)c(C)sc2n1 | -5.65
40 | Cc1ccc(C(=O)Nc2ccc(SC(F)F)cc2)s1 | 24.4
41 | O=C(CC1(O)C(=O)N(CN2CCOCC2)c2ccccc21)c1ccccc1 (stereo not shown) | -70.4
42 | COc1cc(Cl)ccc1NC(=S)N(CCN(C)C)C(C)c1ccncc1 (stereo not shown) | -39.2

Row | SMILES | hERG current change (%, negative = inhibition) at 10uM [%]
43 | O=C(NN1CC(C(=O)OCc2ccc(Br)cc2)CC1=O)c1ccccc1 (stereo not shown) | -21.2
44 | COC(=O)c1ccc(CN2C(=O)NC3(CCCCC3)C2=O)cc1 | 11.2
45 | CCCCNC(=O)[C@H](CSCc1ccccc1)N1Cc2ccccc2C1=O | -68.5
46 | Cn1cc(CNCc2cn[nH]c2-c2ccc(F)cc2)c(-c2ccc3c(c2)OCCO3)n1 | -21.6
47 | COc1ccc(C(=O)NC(=S)Nc2cccnc2)cc1[N+](=O)[O-] | 4.69
48 | CC(C)(C)NC(=O)COC(=O)c1cc(S(=O)(=O)N2CCCCC2)ccc1N1CCOCC1 | -6.23
49 | N=C1N(/N=C/c2ccccc2)C(=Nc2ccccc2)C(=S)N1c1ccccc1 | 2.03
50 | CCN1CCN(c2ccc(S(=O)(=O)N3CCCCC3)cc2NC(=O)c2cccc(F)c2)CC1 | -34.6
51 | O=C(CN1CCN(C(=O)N2CCCCC2)CC1)Nc1ccc(F)cc1 | -74.9
52 | Cc1ccc(-n2c(=O)c3c(C)c(C)sc3n(Cc3cc(=O)n4ccccc4n3)c2=O)cc1C | -4.43
53 | COc1ccc(NC(=O)C2C3C=CC4(O3)C2C(=O)N(CCN2CCCCC2C)C4C(=O)NC2CCCC(C)C2C)cc1 (stereo not shown) | -22.4
54 | CCS(=O)(=O)n1nc(-c2ccc(OC)cc2)nc1N | 11.6
55 | Cc1ccc(N2C(=O)CC(N3CCN(C4CCc5ccccc5C4)CC3)C2=O)cc1 (stereo not shown) | -75.1
56 | CCOC(=O)C1CN(S(=O)(=O)c2ccc(OC)cc2)c2cc(S(=O)(=O)CC)ccc2O1 (stereo not shown) | -52
57 | Cc1ccccc1CN1C[C@@H]2C[C@@H](c3ccc4nsnc4c3)N3CCC[C@@]23C1=O | -18.1
58 | O=C(CSc1ccc2nnc(-c3ccccn3)n2n1)NCC1CCCO1 (stereo not shown) | -8.53
59 | CCn1cc(CN2CCC(n3nccc3NC(=O)CCOc3ccccc3)CC2)cn1 | -12.9
60 | CC(C)N(CCNC(=O)c1oc(=O)c2ccccc2c1-c1ccccc1)Cc1ccco1 | -67.9
61 | CCC(CC)C(=O)c1c[nH]c(C(=O)O)c1 | 19.6
62 | COC(=O)c1ccccc1OCCN1CCCCCC1.O=C(O)C(=O)O | -46.2
63 | Cc1cc(NC(=O)c2cccc(S(=O)(=O)N3CCOCC3)c2)c2ccccc2n1 | -16.2

Row | SMILES | hERG current change (%, negative = inhibition) at 10uM [%]
64 | CCn1c(SCC(=O)NC2CCCCC2)nnc1-c1cc2cccc(OC)c2o1 | -26
65 | COc1cc(=O)n(C)c2ccccc12 | -4.88
66 | Cc1ccc(C(=O)c2nc(C(=O)NCCO)nc3ccccc23)cc1 | 25.8
67 | CCN(CC)S(=O)(=O)c1ccc(NC2c3ccccc3C(=O)N2CCN2CCOCC2)cc1 (stereo not shown) | -37
68 | COc1ccc(S(=O)(=O)n2ccc(-c3ccc(OCCN(C)c4ccccn4)cc3)n2)cc1 | 11.4
69 | COC(=O)C1=C(C)NC(C)=C(C(=O)OCCN(C)Cc2ccccc2)C1c1cccc([N+](=O)[O-])c1.Cl (stereo not shown) | 0.0465
70 | COCCN(C(=S)Nc1ccc(C(C)C)cc1)C(C)c1cccs1 (stereo not shown) | 8.26
71 | OC(COc1cccc2ccccc12)CN1CCN(c2ccccc2Cl)CC1 (stereo not shown) | -50.2
72 | COc1ccc(S(=O)(=O)N2CCN(c3ccccn3)CC2)cc1OC | -12
73 | Cc1cc(Cl)ccc1C(=O)C1CCCN(C(=O)c2cc(C(C)C)no2)C1 (stereo not shown) | -22.7
74 | Cc1ccc(C(=O)OCC(=O)NC(=O)NCc2ccccc2)cc1C | 7.95
75 | COC(=O)c1cc(CSC(=N)N)ccc1OCCC(C)C.Cl | -3.46
76 | CC1(C)Cc2c(cnn2-c2ccc(F)cc2)C(NC(=O)Cn2cncn2)C1 (stereo not shown) | 7.61
77 | COc1ccccc1N(C)S(=O)(=O)c1ccc(Cl)c(C(=O)Nc2ccncc2)c1 | -73.4
78 | COc1ccc(C(=O)/C=C/c2ccc(OC)c(CN3CCOCC3)c2)cc1 | -56.3
79 | O=C(OCCCc1cc2ccccc2c(=O)o1)c1ccc(F)cc1 | -37.9
80 | Cl.Clc1cccc(-c2ccc(CNCc3ccccn3)o2)c1 | -16.2
81 | COc1cccc(N2CCN(C3CCCC(C)C3)CC2)c1 (stereo not shown) | -23.8
82 | c1ccc(COCCC2CO2)cc1 (stereo not shown) | 5.49
